Molecules are shown by their SMILES. Inconclusive results are not listed. Calls of active or inactive are those of the source. Calls come from the whole dose curve; as a rule, active = well fitted cell-killing curve with a large enough effect in the repeat runs; inconclusive = weak or mixed curves, or effect the other way; inactive = flat fitted curve, though single readings scatter.

The record followed here is PubChem BioAssay (Tox21).
% is set by controls: 0 for no effect and ±100 for the full control effect.

The test is described as follows: qHTS assay to identify small molecule that activate the aryl hydrocarbon receptor (AhR) signaling pathway - cell viability counter screen (AID 743086).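 Note: HepG2 liver cells carrying the AhR DRE luciferase reporter; nearly all actives have a fitted effect of over 45% in size.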 The conditions noted are these: HepG2-AhR-luc viability, CellTiter-Fluor, 24 h; series mostly up to 70.3 µM; viability change, negative = cytotoxic: at the top concentration. The method in brief:
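HepG2-AhR-luc (HG2L7.5c1) cells, 4000/well, treated 24 h at 37 C with compound; viability measured as CellTiter-Fluor fluorescence after 30 min in the same wells as the luciferase read.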
On to `O=C1[C@H](CC[C@H](O)c2ccc(F)cc2)[C@@H](c2ccc(O)cc2)N1c1ccc(F)cc1`, for which the “viability change, negative = cytotoxic” value is 1.71% (inactive). In the case of `CC(=O)c1ccc2c(c1)[C@H](NC(=O)c1ccc(F)cc1)[C@@H](O)C(C)(C)O2` it was 0.0373% (inactive); in that of `CCOc1ccc2[nH]cc(C(=O)NCc3ccccc3)c(=O)c2n1`, 2.76% (inactive). With `Oc1ccc(Sc2ccc(O)cc2)cc1`, the “viability change, negative = cytotoxic” value was -11.3% (inactive). `N#Cc1cc2ccccc2c2ccccc12`: the “viability change, negative = cytotoxic” value is 21.3% [at 95 µM] (inactive). In the case of `CCN(CC)C(C)CN1c2ccccc2Sc2ccccc21` (stereo unspecified), the “viability change, negative = cytotoxic” value was -6.23% [at 32.5 µM] (inactive). With `Cc1ccc2c(ccc3ccccc32)c1`, the “viability change, negative = cytotoxic” value is 9.55% [at 95 µM] (inactive). In the case of `CN1CCC(OC(c2ccccc2)c2ccccc2)CC1` it was -2.23% [at 32.5 µM] (inactive); in that of `O=C(Cl)c1c(Cl)cccc1Cl`, 5.97% [at 95 µM] (inactive). In the case of `COc1ccc(C(C)=O)cc1`, the “viability change, negative = cytotoxic” value is 3.61% [at 95 µM] (inactive).

Turning to `CCCCCCCC/C=C\CCCCCCCC(N)=O`, the “viability change, negative = cytotoxic” value is -1.12% (inactive).

Take `O=C1CCCCCO1`: the “viability change, negative = cytotoxic” value is 9.63% [at 95 µM] (inactive).

With `CCCCC(CC)COCCCN` (stereo unspecified), the “viability change, negative = cytotoxic” value is -1.43% (inactive).

As for `C=CC(C)(CCC=C(C)C)OC(=O)c1ccccc1` (stereo unspecified), the “viability change, negative = cytotoxic” value was -3.31% (inactive).

For the compound `COC(Cc1ccccc1)OC`, the “viability change, negative = cytotoxic” value is -1.45% (inactive). In the case of `Oc1ccc(O)c2c(O)cccc12`, the “viability change, negative = cytotoxic” value is -21.6% (inactive). On to `CC1(C)CCC(C)(C)c2cc(NC(=O)c3ccc(C(=O)O)cc3)ccc21`, for which the “viability change, negative = cytotoxic” value was -15% (inactive). For the compound `CC(=O)c1c(C)c([N+](=O)[O-])c(C(C)(C)C)c([N+](=O)[O-])c1C`, the “viability change, negative = cytotoxic” value is 0.412% (inactive). Consider `CC1CCc2cc(F)cc3c(=O)c(C(=O)O)cn1c23` (stereo unspecified), for which the “viability change, negative = cytotoxic” value was 8.74% (inactive). As to `CC(=O)O[C@H]1C[C@@H]2CC[C@@H]3[C@H](CC[C@@]4(C)[C@H]3C[C@H]([N+]3(C)CCCCC3)[C@@H]4OC(C)=O)[C@@]2(C)C[C@@H]1N1CCCCC1`, the “viability change, negative = cytotoxic” value was -3.52% (inactive). For the compound `CN(C)CC[C@@H](c1ccc(Br)cc1)c1ccccn1`, the “viability change, negative = cytotoxic” value was -2.53% (inactive).
